Measurements from PubChem BioAssay AID1159580 (chemical genetic matrix, 2015).
Where “and” joins values, the source holds several entries; their conditions need not be identical. Identical values can stand only once. Among all 5,500 compounds or so, about 2,000 (36%) were called active. Not shown: some 18% with an inconclusive outcome. Cut-off read from the data, not from the text of the source: active = normalized growth mostly below about 0.91 (no sharp cut-off); inconclusive = no clear call, values can overlap the other calls; inactive = mostly above about 0.92. This is one part of the list.

Assay: chemical genetic growth profiling, strain panel (AID 1159580);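 note: tested at 20 µM; growth read once vehicle control cultures reached saturation at 30 °C; 1 = growth at the plate median or of vehicle wells; lower values mean less growth of the strain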
Details: S. cerevisiae deletion strains, growth OD

Measured: normalized growth

COc1cc(C(=O)O)cc(OC)c1O
inactive: locus YBR021W, strain FUR4, hits give low values 1.08 | locus YBR229C, strain ROT2, hits give low values 0.951 | locus YCL029C, strain bik1, hits give low values 0.976 | locus YDL035C, strain GPR1, hits give low values 1.01 | locus YDL074C, strain BRE1, hits give low values 0.961 | locus YDL101C, strain DUN1, hits give low values 0.982 | locus YDL185W, strain tfp1, hits give low values 0.987 | locus YDL192W, strain arf1, hits give low values 0.98 | locus YDR101C, strain arx1, hits give low values 0.972 | locus YDR150W, strain NUM1, hits give low values 0.979 | locus YDR162C, strain NBP2, hits give low values 1.01 | locus YDR318W, strain mcm21, hits give low values 1 | locus YDR388W, hits give low values 0.978 | locus YDR502C, strain sam2, hits give low values 0.982 | locus YEL061C, strain CIN8, hits give low values 0.986 | locus YER110C, hits give low values 0.977 | locus YER155C, strain BEM2, hits give low values 1 | locus YER167W, strain BCK2, hits give low values 1 | locus YGL078C, strain dbp3, hits give low values 0.986 | locus YGL086W, strain mad1, hits give low values 0.978 | locus YGL248W, strain PDE1, hits give low values 0.985 | locus YGR135W, strain pre9, hits give low values 1.05 | locus YGR229C, strain SMI1, hits give low values 1.01 | locus YGR252W, strain gcn5, hits give low values 1.04 | locus YHR030C, strain SLT2, hits give low values 1.04 and 0.994 | locus YHR079C, strain IRE1 (second series), hits give low values 0.977 | locus YHR079C, strain IRE1, hits give low values 1.02 | locus YHR094C, strain hxt1, hits give low values 0.984 | locus YHR129C, strain ARP1, hits give low values 0.997 | locus YHR200W, strain rpn10, hits give low values 0.98 | locus YIL066C, strain RNR3, hits give low values 0.981 | locus YIL073C, strain SPO22, hits give low values 0.983 | locus YIL125W, strain kgd1, hits give low values 0.987 | locus YIR030C, strain dcg1, hits give low values 0.988 | locus YJL095W, strain BCK1, hits give low values 1.03 and 0.981 | locus YJL134W, strain LCB3, hits give low values 0.994 | locus YJL168C, strain set2, hits give low values 0.975 | locus YJL187C, strain SWE1 (second series), hits give low values 0.971 | locus YJR043C, strain POL32, hits give low values 0.991 | locus YJR066W, strain TOR1, hits give low values 0.96 | locus YJR075W, strain HOC1, hits give low values 0.997 | locus YKL009W, strain mrt4, hits give low values 0.983 | locus YKL068W, hits give low values 0.989 | locus YKL085W, strain MDH1 (second series), hits give low values 0.983 | locus YKL085W, strain MDH1, hits give low values 0.983 | locus YKR001C, strain vps1, hits give low values 0.981 | locus YLR039C, strain RIC1, hits give low values 0.952 | locus YLR058C, strain SHM2, hits give low values 0.98 | locus YLR102C, strain apc9, hits give low values 0.985 | locus YLR113W, strain HOG1, hits give low values 1.01 | locus YLR262C, strain YPT6, hits give low values 0.963 | locus YLR268W, strain sec22, hits give low values 0.991 | locus YLR330W, strain CHS5, hits give low values 0.996 | locus YLR342W, strain FKS1 (second series), hits give low values 1.05 | locus YLR371W, strain rom2, hits give low values 0.965 | locus YLR418C, strain cdc73, hits give low values 1.01 | locus YML016C, strain PPZ1, hits give low values 0.984 | locus YML032C, strain rad52, hits give low values 0.975 | locus YML124C, strain tub3, hits give low values 0.979 | locus YMR078C, strain ctf18, hits give low values 0.977 | locus YMR223W, strain ubp8, hits give low values 1.04 | locus YMR307W, strain GAS1, hits give low values 1.01 | locus YNL067W, strain RPL9B, hits give low values 0.962 | locus YNL128W, strain TEP1, hits give low values 0.989 | locus YNL183C, strain NPR1, hits give low values 0.979 | locus YNL233W, strain BNI4, hits give low values 0.982 | locus YNL250W, strain rad50, hits give low values 0.976 | locus YNL271C, strain bni1, hits give low values 0.987 | locus YNL298W, strain CLA4, hits give low values 0.994 | locus YNL307C, strain MCK1, hits give low values 0.987 | locus YNR052C, strain pop2, hits give low values 0.993 | locus YOL012C, strain htz1 1.1 | locus YOL147C, strain pex11, hits give low values 0.984 | locus YOR061W, strain CKA2, hits give low values 0.964 | locus YOR069W, strain VPS5, hits give low values 0.995 | locus YOR136W, strain idh2, hits give low values 0.971 | locus YOR144C, strain elg1, hits give low values 0.991 | locus YOR184W, strain ser1, hits give low values 0.992 | locus YOR231W, strain MKK1, hits give low values 1.04 | locus YOR316C, strain cot1, hits give low values 0.97 | locus YPL241C, strain CIN2, hits give low values 0.999 | locus YPL256C, strain CLN2, hits give low values 1.04 | locus YPR119W, strain clb2, hits give low values 0.97 | locus YPR141C, strain kar3, hits give low values 0.969 | locus YPR163C, strain tif3, hits give low values 0.989 | locus YPR167C, strain met16, hits give low values 0.988 | strain wtn01, hits give low values 1
